“And” between values parts separate entries of the source, which are not always exact repeats. Equal entries are not always repeated. Results filed as inconclusive are left out. A call without a number means that no potency is given here. A structure can be active in one record and inactive in another. The source made the active and inactive calls. Unless noted, calls come from the whole dose curve.
Key:
[1] = qHTS assay to identify small molecule antagonists of the sonic hedgehog signaling (Shh) pathway (AID 1259369); note: nearly all actives have a fitted effect of over 45% in size; note: potency is the fitted concentration of half-maximal effect
Outline: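 Antagonist mode: compound added to 3T3 Gli1-Luc cells followed by conditioned-medium stimulation, 24 h at 37 C, 5% CO2. Inhibition taken as loss of Gli1-driven luciferase luminescence.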

[2] = biological target: Estrogen receptor beta (Homo sapiens) (UniProt Q92731); assay: qHTS assay to identify small molecule agonists of the estrogen receptor beta (ER-beta) signaling pathway (AID 1259377; active = well fitted activation curve with a large enough effect in the signal ratio in the repeat runs, not every such curve was filed as active; the % refers to the signal ratio)
Outline: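 Screening used GripTite ER-beta-UAS-bla cells held in 2% charcoal-stripped FBS medium. After overnight (16 hr) compound incubation at 37C, beta-lactamase activity was detected with a FRET substrate by fluorescence.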

[3] = biological target: Estrogen receptor beta (Homo sapiens) (UniProt Q92731); assay: qHTS assay to identify small molecule antagonists of the estrogen receptor beta (ER-beta) signaling pathway (AID 1259378; active = well fitted inhibition curve with a large enough effect in the signal ratio in the repeat runs, not every such curve was filed as active; the % refers to the signal ratio; note: potency is the fitted concentration of half-maximal effect)
Outline: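 ER-beta-UAS-bla HEK293T (GripTite) cells in 2% charcoal-stripped FBS medium were preincubated 6 hr at 37C, dosed with compound, then stimulated with 1 nM E2 (final) for 16 hr; beta-lactamase reporter read by B/G FRET fluorescence after 2 hr substrate loading.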

[4] = qHTS assay to identify small molecule agonists of the androgen receptor (AR) signaling pathway in the presence of an antagonist - cell viability counter screen (AID 1259379; active = well fitted curve in the direction sought with a large enough effect in the repeat runs; an effect the other way counts as inactive or inconclusive; note: nearly all actives have a fitted effect of over 25% in size; note: potency is the fitted concentration of half-maximal effect)
Outline: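 Cytotoxicity counter-screen run in the same wells as the nilutamide-challenged (3.0 µM final) AR agonist assay in MDA-kb2 cells. Compounds tested at 15 concentrations for 16 h, 37 °C without CO2; CellTiter-Fluor fluorescence read.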

[5] = qHTS assay to identify small molecule agonists of the estrogen receptor beta (ER-beta) signaling pathway - cell viability counter screen (AID 1259380; active = well fitted curve in the direction sought with a large enough effect in the repeat runs; an effect the other way counts as inactive or inconclusive; note: nearly all actives have a fitted effect of over 30% in size; note: potency is the fitted concentration of half-maximal effect)
Outline: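 Cell viability counter screen: CellTiter-Glo luminescence (30 min, room temperature) measured in the same wells as the beta-lactamase readout, after 16 hr compound exposure at 37C of ER-beta-bla HEK293T cells in 2% charcoal-stripped FBS medium.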

[6] = qHTS assay to identify small molecule antagonists of the estrogen receptor beta (ER-beta) signaling pathway - cell viability counter screen (AID 1259382; active = well fitted curve in the direction sought with a large enough effect in the repeat runs; an effect the other way counts as inactive or inconclusive; note: nearly all actives have a fitted effect of over 55% in size; note: potency is the fitted concentration of half-maximal effect)
Outline: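 Cytotoxicity was measured in the same wells by CellTiter-Glo luminescence after 30 min at room temperature. Cells were ER-beta-bla HEK293T in charcoal-stripped serum, given compound together with 1 nM E2 and incubated 16 h at 37C.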

[7] = biological target: Estrogen receptor (Homo sapiens) (UniProt P03372); assay: qHTS assay to identify small molecule agonists of the estrogen receptor alpha (ER-alpha) signaling pathway in the presence of an antagonist (AID 1259383); note: nearly all actives have a fitted effect of over 15% in size; note: potency is the fitted concentration of half-maximal effect; for activation: top concentration of the series differs between compounds
Outline: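 Agonist-mode confirmation run in the presence of 10.0nM (final) ICI-182,780 antagonist. The reporter was ERE-driven luciferase in VM7Luc4E2 cells, grown in charcoal-stripped serum. Cells were exposed to 15-concentration compound series for 22hr, then ONE-Glo luminescence was read.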

[8] = qHTS assay to identify small molecule agonists or antagonists of the thyroid stimulating hormone receptor (TSHR) signaling pathway - wild type cell line counter screen (AID 1259384)
Outline: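 Wild-type HEK293 cells were plated 18 h at 37 C/5% CO2, pin-dosed with compound plus Ro20-1724 medium, held 30 min at room temperature, then given cAMP-d2 and anti-cAMP-cryptate; fluorescence was read after 1 h. Fifteen concentrations, triplicate.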

[9] = biological target: Thyrotropin receptor (Homo sapiens) (UniProt P16473); assay: qHTS assay to identify small molecule antagonists of the thyroid stimulating hormone receptor (TSHR) signaling pathway (AID 1259385); note: nearly all actives have a fitted effect of over 20% in size; note: potency is the fitted concentration of half-maximal effect
Outline: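 TSHR-HEK293 cells were plated and held 18 h at 37C/5% CO2, then given compound plus Ro20-1724 and stimulated with TSH at 1.5 ng/mL final. After 30 min at room temperature, cAMP was detected with cAMP-d2/anti-cAMP-cryptate (1 h) by fluorescence.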

[10] = biological target: Androgen receptor (Homo sapiens) (UniProt P10275); assay: qHTS assay to identify small molecule agonists of the androgen receptor (AR) signaling pathway in the presence of an antagonist (AID 1259381); note: nearly all actives have a fitted effect of over 15% in size; note: potency is the fitted concentration of half-maximal effect
Outline: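 Agonist-mode confirmation run against 3.0 uM final nilutamide: compounds titrated at 15 concentrations onto MDA-kb2 MMTV-luciferase reporter cells. Luminescence measured with ONE-Glo following 16 hr incubation, 37C, 0% CO2.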

Estrogen receptor beta (Homo sapiens), sequence (Q92731 whole entry, looked up): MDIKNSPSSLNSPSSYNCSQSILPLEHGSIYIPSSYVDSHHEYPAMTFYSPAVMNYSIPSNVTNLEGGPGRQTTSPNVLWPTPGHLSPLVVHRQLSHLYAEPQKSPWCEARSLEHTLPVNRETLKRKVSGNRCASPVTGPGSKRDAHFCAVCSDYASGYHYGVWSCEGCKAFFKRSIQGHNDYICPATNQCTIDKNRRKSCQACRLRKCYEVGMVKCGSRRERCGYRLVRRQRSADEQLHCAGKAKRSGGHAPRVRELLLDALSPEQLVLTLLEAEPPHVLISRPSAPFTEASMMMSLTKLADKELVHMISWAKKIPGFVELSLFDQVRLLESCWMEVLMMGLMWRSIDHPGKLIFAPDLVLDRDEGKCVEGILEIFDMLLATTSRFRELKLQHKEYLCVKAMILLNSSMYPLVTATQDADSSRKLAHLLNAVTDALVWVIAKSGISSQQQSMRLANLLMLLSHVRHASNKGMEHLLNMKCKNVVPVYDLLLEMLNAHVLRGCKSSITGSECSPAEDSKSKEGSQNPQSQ
Estrogen receptor (Homo sapiens), sequence (P03372 whole entry, looked up): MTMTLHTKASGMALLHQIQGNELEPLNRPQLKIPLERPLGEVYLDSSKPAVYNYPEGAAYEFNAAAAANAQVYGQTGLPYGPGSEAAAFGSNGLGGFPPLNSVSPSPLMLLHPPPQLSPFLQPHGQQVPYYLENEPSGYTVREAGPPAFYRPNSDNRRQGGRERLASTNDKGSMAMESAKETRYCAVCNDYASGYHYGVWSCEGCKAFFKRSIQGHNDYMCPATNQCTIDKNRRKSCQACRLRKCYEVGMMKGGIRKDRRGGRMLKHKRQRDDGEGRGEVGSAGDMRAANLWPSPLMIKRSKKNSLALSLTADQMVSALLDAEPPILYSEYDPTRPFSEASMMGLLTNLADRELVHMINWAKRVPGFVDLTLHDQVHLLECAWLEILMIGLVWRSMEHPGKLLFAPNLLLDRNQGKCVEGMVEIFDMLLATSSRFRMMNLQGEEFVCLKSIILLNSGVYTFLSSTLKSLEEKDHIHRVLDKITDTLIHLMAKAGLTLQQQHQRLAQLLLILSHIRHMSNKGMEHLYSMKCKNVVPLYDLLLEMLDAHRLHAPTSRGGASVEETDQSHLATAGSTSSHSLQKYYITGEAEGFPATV
Thyrotropin receptor (Homo sapiens), sequence (P16473 whole entry, looked up): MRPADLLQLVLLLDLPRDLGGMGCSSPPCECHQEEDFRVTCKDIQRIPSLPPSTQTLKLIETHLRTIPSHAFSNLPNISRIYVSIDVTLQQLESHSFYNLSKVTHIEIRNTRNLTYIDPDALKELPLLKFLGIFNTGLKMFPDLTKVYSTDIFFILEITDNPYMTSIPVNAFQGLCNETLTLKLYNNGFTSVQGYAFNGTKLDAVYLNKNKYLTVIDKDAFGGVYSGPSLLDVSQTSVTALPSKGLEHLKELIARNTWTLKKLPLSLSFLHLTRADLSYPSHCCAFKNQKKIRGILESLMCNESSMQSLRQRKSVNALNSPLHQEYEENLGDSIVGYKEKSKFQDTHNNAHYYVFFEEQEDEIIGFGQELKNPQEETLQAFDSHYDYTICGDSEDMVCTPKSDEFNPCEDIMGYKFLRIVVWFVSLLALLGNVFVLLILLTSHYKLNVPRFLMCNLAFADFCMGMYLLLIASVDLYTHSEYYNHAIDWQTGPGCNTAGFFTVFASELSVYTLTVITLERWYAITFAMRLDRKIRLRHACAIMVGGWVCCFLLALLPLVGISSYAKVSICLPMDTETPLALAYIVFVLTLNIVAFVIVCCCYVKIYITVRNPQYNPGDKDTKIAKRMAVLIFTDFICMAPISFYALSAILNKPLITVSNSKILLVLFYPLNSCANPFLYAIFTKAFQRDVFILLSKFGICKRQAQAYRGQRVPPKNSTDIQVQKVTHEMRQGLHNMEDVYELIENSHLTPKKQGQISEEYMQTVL
Androgen receptor (Homo sapiens), sequence (P10275 whole entry, looked up): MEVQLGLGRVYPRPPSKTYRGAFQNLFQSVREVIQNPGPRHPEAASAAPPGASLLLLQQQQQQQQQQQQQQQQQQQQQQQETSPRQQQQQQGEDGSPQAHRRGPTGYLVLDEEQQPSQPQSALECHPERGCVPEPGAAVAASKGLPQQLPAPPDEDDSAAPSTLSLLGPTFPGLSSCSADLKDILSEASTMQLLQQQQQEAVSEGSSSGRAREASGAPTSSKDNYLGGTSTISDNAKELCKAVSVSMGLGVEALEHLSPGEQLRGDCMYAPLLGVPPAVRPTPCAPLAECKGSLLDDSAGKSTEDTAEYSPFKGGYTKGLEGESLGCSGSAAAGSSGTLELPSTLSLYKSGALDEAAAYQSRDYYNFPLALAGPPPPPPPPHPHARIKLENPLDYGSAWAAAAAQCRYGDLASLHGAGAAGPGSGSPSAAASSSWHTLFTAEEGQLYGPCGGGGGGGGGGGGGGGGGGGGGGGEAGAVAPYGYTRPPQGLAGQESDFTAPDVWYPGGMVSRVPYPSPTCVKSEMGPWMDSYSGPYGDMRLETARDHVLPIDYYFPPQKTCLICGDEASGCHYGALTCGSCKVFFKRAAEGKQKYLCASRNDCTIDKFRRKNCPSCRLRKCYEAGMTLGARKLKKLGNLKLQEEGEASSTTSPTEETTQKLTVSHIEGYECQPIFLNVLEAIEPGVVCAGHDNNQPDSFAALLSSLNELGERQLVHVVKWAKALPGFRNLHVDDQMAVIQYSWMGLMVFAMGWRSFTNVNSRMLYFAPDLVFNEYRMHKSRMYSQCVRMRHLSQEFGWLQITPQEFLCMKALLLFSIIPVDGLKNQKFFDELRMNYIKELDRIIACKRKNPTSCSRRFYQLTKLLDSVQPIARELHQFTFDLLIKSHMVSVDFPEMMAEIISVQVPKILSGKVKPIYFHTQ

SMILES	Potency [1]	Potency [2]	Potency [3]	Potency [4]	Potency [5]	Potency [6]	Potency [7]	outcome [8]	Potency [9]	Potency [10]
CN(C)CCc1c[nH]c2cccc(O)c12	53.9 µM (active)	inactive	inactive	inactive	inactive	inactive				
O=[N+]([O-])c1ccc(Oc2ccc(C(F)(F)F)cc2[N+](=O)[O-])cc1	61.1 µM (active)	inactive	inactive	inactive	inactive	inactive	inactive	inactive	inactive	
Cc1ccc(CCl)cc1	inactive	inactive	inactive	inactive	inactive		inactive	inactive		inactive
N#Cc1ccccc1N	inactive	inactive	inactive	inactive	inactive		inactive	inactive	inactive	inactive
N#CCc1ccc(Cl)cc1	inactive	inactive	inactive	inactive	inactive	inactive	inactive			
CC(C)CBr	inactive	inactive	inactive	inactive	inactive	inactive	inactive	inactive	inactive	0.386 µM (active)
Clc1ccc(C(c2ccc(Cl)cc2)C(Cl)(Cl)Cl)cc1	27.5 µM (active) and inactive	inactive	13.7 µM (active) and 7.5 µM (active)	inactive	61.6 µM (active) and 54.5 µM (active)	inactive		inactive	30.9 µM (active) and 54.5 µM (active)	
CCCCOP(=O)(CCCC)OCCCC	inactive	inactive	inactive	inactive	inactive	inactive				inactive
ClC1=C(Cl)[C@]2(Cl)[C@@H]3[C@@H](Cl)[C@@H](Cl)C[C@@H]3[C@@]1(Cl)C2(Cl)Cl	inactive	inactive	inactive	inactive	inactive	inactive	inactive			inactive
Cc1ccc(C(=O)Cl)cc1	inactive	inactive	inactive	inactive	inactive	inactive	inactive	inactive	inactive	inactive
CCN	inactive	inactive	inactive	inactive	inactive	inactive		inactive	inactive	
CCOP(=S)(OCC)SCS(=O)(=O)CC	inactive	inactive	inactive	inactive	inactive		inactive	inactive		inactive
CC(C)C1CCC(Cc2ccc(Cl)cc2)C1(O)Cn1cncn1 (stereo not given)	17.1 µM (active)	inactive	24.1 µM (active)	67.9 µM (active)	67.9 µM (active)	67.9 µM (active)	inactive	inactive		
CC(O)C#N (stereo not given)	inactive	inactive	inactive	inactive	inactive		inactive	inactive	inactive	inactive
Clc1ccc(COC(Cn2ccnc2)c2ccc(Cl)cc2Cl)cc1 (stereo not given)	11.4 µM (active)	inactive	13.3 µM (active)	50.8 µM (active) and 60.9 µM (active) and inactive	57 µM (active) and 30.5 µM (active) and 11.9 µM (active)	50.8 µM (active) and 27.2 µM (active) and 26.6 µM (active)		inactive	57 µM (active) and 68.3 µM (active)	
CC1(C)C(/C=C(\Cl)C(F)(F)F)C1C(=O)OC(C#N)c1cccc(Oc2ccccc2)c1 (stereo not given)	inactive	inactive	inactive	inactive	inactive	inactive		inactive		
CN(CCCC(O)c1cccnc1)N=O (stereo not given)	inactive	inactive	inactive	inactive	inactive	inactive	inactive	inactive	inactive	inactive
C=COCCCl	inactive	inactive	inactive	inactive	inactive	inactive	inactive	inactive		inactive
O=CC(Br)(Br)Br	24.3 µM (active)	inactive	inactive	30.5 µM (active)	21.6 µM (active)		inactive	inactive		
BrCBr	inactive	inactive	inactive	inactive	inactive	inactive	inactive	inactive	inactive	
COc1cc(N)c(Cl)cc1C(=O)NC1CN2CCC1CC2 (stereo not given)	inactive	inactive	inactive	inactive	inactive	inactive		inactive		
CC(C)OC(=O)C(O)(c1ccc(Cl)cc1)c1ccc(Cl)cc1	54.5 µM (active)	inactive	30.6 µM (active)	inactive	inactive	inactive	inactive	inactive		
c1ccc(OCC2CO2)cc1 (stereo not given)	inactive	inactive	inactive	inactive	inactive	inactive		inactive	inactive	

SMILES	Potency [1]	Potency [2]	Potency [3]	Potency [4]	Potency [5]	Potency [6]	Potency [7]	outcome [8]	Potency [9]	Potency [10]
Nc1ccccc1C(=O)OC/C=C/c1ccccc1	inactive	inactive	48.7 µM (active)	inactive	21.7 µM (active)	inactive	12.2 µM (active)	inactive	inactive	
ClCc1ccccc1CCl	inactive	inactive	inactive	61.1 µM (active)	inactive	inactive	inactive	inactive		
N#Cc1ccccc1Cl	inactive	inactive	inactive	inactive	inactive	inactive		inactive	inactive	
N#CNC#N	inactive	inactive	inactive	inactive	inactive	inactive		inactive		
Cc1cccc(OP(=O)(Oc2cccc(C)c2)Oc2cccc(C)c2)c1	inactive	inactive	inactive	inactive	inactive	inactive		inactive	inactive	inactive
N#CCCO	inactive	inactive	inactive	inactive	inactive		inactive			inactive
ClC1=C(Cl)[C@]2(Cl)[C@@H]3[C@@H](Cl)[C@H](Cl)C[C@@H]3[C@@]1(Cl)C2(Cl)Cl	inactive	inactive	inactive	inactive	inactive	inactive	inactive			inactive
O=[N+]([O-])c1cc(Cl)ccc1Cl	inactive	inactive	inactive	inactive	inactive	inactive	inactive	inactive		inactive
COCC(=O)N(c1c(C)cccc1C)[C@H](C)C(=O)OC	inactive	inactive	inactive	inactive	inactive	inactive	inactive	inactive		
COc1cccc2c1C(=O)c1c(O)c3c(c(O)c1C2=O)C[C@@](O)(C(=O)CO)CC3OC1CC(N2CCOC(OC)C2)C(O)C(C)O1 (stereo not given in full)	0.0067 µM (active)	inactive	0.168 µM (active)	13.3 µM (active)	inactive	inactive	inactive	inactive		inactive
CCOP(=S)(OCC)OC(Cl)C(Cl)(Cl)Cl (stereo not given)	inactive	inactive	inactive	inactive	inactive	inactive		inactive		
Cc1cc(C)c(C2=C(OC(=O)CC(C)(C)C)C3(CCCC3)OC2=O)c(C)c1	inactive	inactive	inactive	inactive	inactive	inactive	inactive			
Fc1cccc(Cl)c1CCl	inactive	inactive	inactive	inactive	inactive	inactive	inactive	inactive	inactive	
COc1ccc(OC)c(CC(C)N)c1 (stereo not given)	inactive	inactive	inactive	inactive	inactive	inactive	inactive	inactive	inactive	
CC(C)(C)C(O)/C(=C\c1ccc(Cl)cc1Cl)n1cncn1 (stereo not given)	7.4 µM (active)	inactive			74 µM (active)		inactive			
CC(C)(C)OO	inactive		inactive	inactive	inactive			inactive	inactive	inactive
O=C/C(Cl)=C(/Cl)C(=O)O	38.6 µM (active)	inactive		inactive			inactive	inactive	inactive	
Oc1ccc(C(=C(Cl)Cl)c2ccc(O)cc2)cc1	9.67 µM (active)		3.43 µM (active)	inactive	68.5 µM (active)		1.93 µM (active)	inactive	inactive	
NC(=O)c1ccc(N)nc1	inactive		inactive	inactive			inactive			inactive
O=c1oc2ccccc2c(O)c1Cc1c(O)c2ccccc2oc1=O	inactive			inactive	5.31 µM (active)					inactive
BrCC(Br)c1ccccc1 (stereo not given)	inactive		inactive	inactive	inactive	inactive	inactive	inactive	inactive	inactive
C1CCC2CCCCC2C1 (stereo not given)	inactive		inactive	inactive	inactive	inactive	inactive			

From PubChem BioAssay (Tox21)
